In PubChem BioAssay (NCI):
The panel holds about 83,000 compounds, 20% with a hit somewhere; the sample as a whole holds those more often.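 Percent growth is the endpoint: 0 to 100 indicates growth inhibition (40 means 60% inhibition), 0 means no net growth, and negative values indicate cell death.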 Active and inactive are the calls of the source.

Each compound was assayed on UACC-62 melanoma (assay: NCI-60 one-dose screen, 48 h (100 = growth as untreated, 0 = no growth, -100 = all killed)). Conditions: 10 µM unless noted.
Description: Growth inhibition of the UACC-62 human tumor cell line is measured as a screen for anti-cancer activity. Cells are grown in 96 well plates and exposed to the test compound for 48 hours. Compounds are tested at a single concentration, which is 10^-5 M for most compounds. The reported endpoint is percent growth (GI% or GIPRCNT), where numbers from 0 - 100% represent growth inhibition, and numbers from -100% - 0 represent cell death. For example, a value of 40 represents 60% growth inhibition. A value of 0 means no net growth occurred over the course of the experiment. A value of -40 indicates 40% of cells at the beginning of the experiment died by the end of the experiment. A value of -100 means all cells are dead at the end of the experiment.
NCI-60 Human Tumor Cell Lines Screen was performed using the standard one-dose NCI protocol, which is described in more detail at https://dtp.cancer.gov/discovery_development/nci-60/default.htm.
Compounds with GIPRCNT values below 10 were considered active. Activity score was based on GIPRCNT using the following formula: […]
Score is 0 for GIPRCNT values of 100 or above, 50 for GIPRCNT values of 0, and 100 for GIPRCNT values of -100.
For `COc1ccc(Br)c2ccccc12`, the growth was 107% (inactive). For `C/C(=N\NC(=S)Nc1ccccc1)c1ccccn1`, the growth was 16.4% (inactive). In the case of `O=C(C(=O)c1cccnc1)c1cccnc1`, the growth is reported as 102% (inactive). For `N#Cc1nc(-c2ccc(Cl)cc2)cc(-c2ccc(Nc3nc(N4CCCCC4)nc(N4CCCCC4)n3)cc2)c1N`, the growth was 106% (inactive). In the case of `C/C(=N\OC(=O)Nc1ccccc1)c1ccccc1`, the growth is reported as 94.2% (inactive). In the case of `O=C(Nc1ccccc1Cl)Oc1ccc2ccccc2c1`, the growth is reported as 91.8% (inactive). For `CN(C)c1ccc(N2Cc3ccccc3OC3=C2C(=O)c2c(O)ccc(O)c2C3=O)cn1`, the growth was -87.4% (active). `Cc1cc(C)cc(CCCCCCCCCCCCCCCCCC(=O)O)c1` was tested, and the growth was 106% (inactive). In the case of `C#CCNC(=S)N/N=C(\C)c1ccccn1`, the growth is reported as -5.96% (active). In the case of `CCCc1cc2c(cc1CN(Cc1cc3c(cc1CCC)OCO3)C(=N)OCC)OCO2`, the growth is reported as 77.2% (inactive). `CCOC(=O)Nc1ccc2nc(-c3cscn3)[nH]c2c1` was tested, and the growth was 45.4% (inactive). For `CCCCNCC(O)c1cc2c(Cl)cc(Cl)cc2c2cc(C(F)(F)F)ccc12` (stereo not given), the growth was -84.4% (active). For `Cc1ccc2cc3c(NC(=O)c4cccnc4)nn(C)c3nc2c1`, the growth was 88.7% (inactive). In the case of `C=CCN(CCOC(=O)c1ccc([N+](=O)[O-])cc1)CCOC(=O)c1ccc([N+](=O)[O-])cc1`, the growth is reported as 110% (inactive). With `CCCCCCCCNC(C)C(O)c1ccc(SC(C)C)cc1` (stereo not given) the growth was 92.7% (inactive). For `CCc1ccc2c(c1)N(CCO)C1=C(C(=O)OC1)C2c1cccc(Br)c1` (stereo not given), the growth was 35.5% (inactive). In the case of `Clc1ccc2c(c1)-n1cccc1C(c1ccc3ccccc3c1)=NC2`, the growth is reported as 78.3% (inactive). In the case of `COc1cccc(OCC(O)CN2CCN(c3ccccc3)CC2)c1` (stereo not given), the growth is reported as 94.3% (inactive). In the case of `C/C(=C\C(=N\N=C(N)N)c1ccc(Cl)cc1)c1ccc(Cl)cc1`, the growth is reported as -87.3% (active). For `O=C1CC2(O)CSc3nc(=O)cc(n32)N1` (stereo not given), the growth was 102% (inactive). In the case of `CCN(CC)C(Cl)=Nc1ccc(Cl)cc1`, the growth is reported as 102% (inactive). `Cc1cc(Cl)c2ccc(N(C)C)cc2n1` was tested, and the growth was 101% (inactive). For `Nc1c(C(=O)Nc2cccc(Cl)c2)sc2ncc(Br)cc12`, the growth was 99.5% (inactive). `Cc1nn(-c2ccc(Cl)cc2)c(=O)n1CCN1CCOCC1` was tested, and the growth was 82.8% (inactive). For `COc1ccc(-c2n[nH]nc2-c2cc(OC)c3c(c2)OCO3)cc1`, the growth was 28% (inactive). In the case of `Cc1cc(C)c2c(NC(=O)Nc3ccc(Cl)c(Cl)c3)n[nH]c2n1`, the growth is reported as 103% (inactive). With `COc1cccc(/C=N/N=C(N)N)c1` the growth was 81.8% (inactive). For `C/C(=N\NC(=S)N1CCCCC1)c1ccccn1`, the growth was -14.3% (active). `COc1ccc(C2CC(c3ccc(Nc4ccnc5cc(Cl)ccc45)cc3)=NN2c2ccccc2)cc1` (stereo not given) was tested, and the growth was 95% (inactive). In the case of `O=NN(CC(=O)NNc1ccccc1)CC(=O)NNc1ccccc1`, the growth is reported as 3.99% (active). With `C#CC[C@@H]1C[C@]2(C)[C@H]3CC[C@@H]4[C@H]5C(C(=C)C)CC[C@]5(C(=O)NCCCN5CCN(CCCN)CC5)CC[C@@]4(C)[C@]3(C)CC[C@H]2C(C)(C)[C@H]1OC(C)=O` (stereo not given in full) the growth was -85.6% (active). `Nc1nc2c(c3ncccc13)C(c1ccccc1)Cc1ncccc1-2` (stereo not given) was tested, and the growth was 59.4% (inactive). For `O=C1/C(=C\c2cccn2Cc2ccc(F)cc2)c2ccccc2N1c1c(Cl)cccc1Cl`, the growth was 62% (inactive). `COc1cccc(Cn2c(-c3nonc3NC(C)=O)nc3ccccc32)c1` was tested, and the growth was 45.2% (inactive). For `Nc1n[nH]c2ccc([C@@H]3Nc4c(F)cc5[nH]ncc5c4[C@H]4C5CCC(C5)[C@@H]34)cc12` (stereo not given in full), the growth was 38.1% (inactive). In the case of `COc1ccccc1/C=N\NC(=S)Nc1ccc(F)cc1`, the growth is reported as 58.9% (inactive). For `COc1cc(/C=C/C(=O)c2c(C)nc3ccccc3c2C)ccc1OCCCOc1cc2c(cc1OC)C(=O)N1CCC[C@H]1C=N2`, the growth was -81.3% (active). `COc1cc(/C=C/c2ccc3c(Br)cc(Br)c(O)c3n2)ccc1O` was tested, and the growth was 10% (inactive). For `SCc1ccc(CS)cc1`, the growth was 105% (inactive). With `O=C(O)c1ccccc1N=Cc1ccccc1` the growth was 119% (inactive).
